Experimental data published in PubChem BioAssay AID1274 (Emory University Molecular Libraries Screening Center, 2008).
The campaign covered roughly 220,000 compounds. About 1,100 (0.5%) were called active. The sample holds actives, similar compounds and a random draw of the others, so the mix is not that of the screen. Unmarked numbers belong to inactive results.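 The calls were made as follows: active = inhibition above about 30% (limit read from the data); inactive = the rest.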

Molecular target: Neutrophil cytosol factor 1 (Homo sapiens) (UniProt P14598)
Assay: blockers of p47phox binding to p22phox – biochemical, uHTS, NADPH oxidase regulatory subunit, primary screen (AID 1274);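 also: 0% = p47phox with labelled peptide and 100% = labelled peptide alone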
Details: p47phox/p22phox peptide binding, fluorescence polarization, 2 h; at 24.7 µM; hits give high values

Chain of Neutrophil cytosol factor 1 (Homo sapiens) (P14598 whole entry, looked up): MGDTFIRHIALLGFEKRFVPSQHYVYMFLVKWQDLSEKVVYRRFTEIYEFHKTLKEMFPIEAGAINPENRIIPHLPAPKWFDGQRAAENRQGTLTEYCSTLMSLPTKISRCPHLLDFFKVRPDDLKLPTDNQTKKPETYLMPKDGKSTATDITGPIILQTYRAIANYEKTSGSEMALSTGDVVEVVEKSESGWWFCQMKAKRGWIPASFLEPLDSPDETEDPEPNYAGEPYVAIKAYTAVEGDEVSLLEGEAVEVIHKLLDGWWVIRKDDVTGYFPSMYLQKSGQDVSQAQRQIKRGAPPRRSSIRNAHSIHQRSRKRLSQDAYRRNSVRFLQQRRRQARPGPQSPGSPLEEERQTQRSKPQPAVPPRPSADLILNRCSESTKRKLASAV

Row | Structure (SMILES) | inhibition
1 | CCOC(=O)c1cnc2[nH]c3ccccc3n2c1=O | 0.2%
2 | O=C(NCc1cc(C(F)(F)F)cc(C(F)(F)F)c1)C1CC(c2cccc(F)c2)=NO1 (stereo not drawn) | -5.46%
3 | CCOC(=O)C1CCN(c2ncnc3c2oc2ccc(Br)cc23)CC1 | 48.6% (active)
4 | CC1=NN(C(=O)c2ccc(Br)cc2)C(O)(c2ccccc2)C1 (stereo not drawn) | 40.2% (active)
5 | CCN1CCN(C(c2cccnc2)c2cc(Cl)c3cccnc3c2O)CC1 (stereo not drawn) | 38.2% (active)
6 | CSC1=NC2(C)CCCCC2C12C=CC(=O)C=C2 (stereo not drawn) | 12.3%
7 | Cc1ccc(Cc2c(C)nc3nc(SCC(=O)NCCN4CCOCC4)nn3c2C)cc1 | 2.55%
8 | CCCN(c1ccc(C)cc1)c1nc(=O)c2cccnc2s1 | 3.57%
9 | CCN(C(=O)CN1CCN(Cc2ccccc2)CC1)c1c(N)n(Cc2ccccc2)c(=O)[nH]c1=O | -14.8%
10 | CC1(C)CC(=O)C=C(N2CCCC2)C1 | -17.5%
11 | COc1ccc2[nH]c3ccc(OC)cc3c2c1 | -9.23%
12 | CC(CNS(=O)(=O)c1ccc(Br)cc1)CN(C)C (stereo not drawn) | 92% (active)
13 | COc1ccc(CN2CCOC2=O)cc1OC | -11.8%
14 | CCNc1ccc(C(=O)OCC(=O)N2c3ccccc3NC(=O)C2(C)C)cc1[N+](=O)[O-] | -6.42%
15 | Cc1ccc(S(=O)(=O)N(CC(=O)NN=C2CCN(C)CC2)c2ccc(F)cc2)cc1 | 37.2% (active)
16 | COc1ccc2oc(N)c(C=O)c(=O)c2c1 | -6.85%
17 | Cc1ccc2[nH]c3c(=O)n(Cc4ccccn4)cnc3c2c1 | -18.3%
18 | O=C(O)CCc1nc2cc(Cl)ccc2n(Cc2ccccc2)c1=O | -13.1%
19 | COCCn1c(SCC(=O)Nc2cc(OC)ccc2OC)nc2c(c1=O)SC(C)C2 (stereo not drawn) | -1.72%
20 | COc1cc(C(F)(F)F)nc2c(Br)c(C(C)(C)C)nn12 | 7.7%
21 | C[C@@H]1CC[C@]2(O[C@@H](CCO)C[C@H](O)[C@H]2O)O1 | 5.45%
22 | O=S1(=O)CC/C(=N\Nc2ccc(F)cc2)c2ccsc21 | -3.38%
23 | Cc1c(C(=O)N(Cc2ccccc2)Cc2cccnc2)cnn1-c1ccc(F)cc1 | -0.45%
24 | Cc1ccnc(NS(=O)(=O)c2ccc(NC(=O)c3ccc(S(=O)(=O)N4CCOCC4)cc3)cc2)n1 | -8.81%
25 | CCC(=O)Nc1cccc(NC(=O)CSc2nnc(-c3ccc(NS(C)(=O)=O)cc3)n2C)c1 | -16.1%
26 | Cc1cc(C)c2nc(-c3ccco3)cc(C(=O)O)c2c1 | -9.96%
27 | CC/C(O)=N\S(=O)(=O)c1ccc(N=NN(C)C)cc1 | -7.34%
28 | O=C(Nc1ccc(S(=O)(=O)N2CCOCC2)cc1)c1ccc2ncsc2c1 | -9.71%
